Assays:
Test in all cases: log2 ratio of Biotin-Ahx-Ub-VS probe labelling (fragment/DMSO); higher = less target engagement (more negative = stronger competition), active = hit call of the paper (q ≤ 0.05, log2 ratio ≤ -1)
Conditions in all cases: compound concentration: 200 uM; treatment time: 3 h
USP34 = USP34 (UniProt Q70CQ2)
Summary of the method: (§1)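 The table lists average log2 ratios of fragment over vehicle, from an unpaired t-test on global-median-normalised Spectronaut label-free quantities. Proteins with ≥2 unique peptides were used. Samples were HEK293T lysate (495 µg) treated in triplicate with fragment at 200 µM or vehicle for 3 h, then with Biotin-Ahx-Ub-VS (0.5 µM final) for 1 h, with labelled DUBs NeutrAvidin-enriched and run by diaPASEF LC-MS/MS.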

USP36 = target: T1, USP36 (UniProt Q9P275)
T1 sequence (whole entry): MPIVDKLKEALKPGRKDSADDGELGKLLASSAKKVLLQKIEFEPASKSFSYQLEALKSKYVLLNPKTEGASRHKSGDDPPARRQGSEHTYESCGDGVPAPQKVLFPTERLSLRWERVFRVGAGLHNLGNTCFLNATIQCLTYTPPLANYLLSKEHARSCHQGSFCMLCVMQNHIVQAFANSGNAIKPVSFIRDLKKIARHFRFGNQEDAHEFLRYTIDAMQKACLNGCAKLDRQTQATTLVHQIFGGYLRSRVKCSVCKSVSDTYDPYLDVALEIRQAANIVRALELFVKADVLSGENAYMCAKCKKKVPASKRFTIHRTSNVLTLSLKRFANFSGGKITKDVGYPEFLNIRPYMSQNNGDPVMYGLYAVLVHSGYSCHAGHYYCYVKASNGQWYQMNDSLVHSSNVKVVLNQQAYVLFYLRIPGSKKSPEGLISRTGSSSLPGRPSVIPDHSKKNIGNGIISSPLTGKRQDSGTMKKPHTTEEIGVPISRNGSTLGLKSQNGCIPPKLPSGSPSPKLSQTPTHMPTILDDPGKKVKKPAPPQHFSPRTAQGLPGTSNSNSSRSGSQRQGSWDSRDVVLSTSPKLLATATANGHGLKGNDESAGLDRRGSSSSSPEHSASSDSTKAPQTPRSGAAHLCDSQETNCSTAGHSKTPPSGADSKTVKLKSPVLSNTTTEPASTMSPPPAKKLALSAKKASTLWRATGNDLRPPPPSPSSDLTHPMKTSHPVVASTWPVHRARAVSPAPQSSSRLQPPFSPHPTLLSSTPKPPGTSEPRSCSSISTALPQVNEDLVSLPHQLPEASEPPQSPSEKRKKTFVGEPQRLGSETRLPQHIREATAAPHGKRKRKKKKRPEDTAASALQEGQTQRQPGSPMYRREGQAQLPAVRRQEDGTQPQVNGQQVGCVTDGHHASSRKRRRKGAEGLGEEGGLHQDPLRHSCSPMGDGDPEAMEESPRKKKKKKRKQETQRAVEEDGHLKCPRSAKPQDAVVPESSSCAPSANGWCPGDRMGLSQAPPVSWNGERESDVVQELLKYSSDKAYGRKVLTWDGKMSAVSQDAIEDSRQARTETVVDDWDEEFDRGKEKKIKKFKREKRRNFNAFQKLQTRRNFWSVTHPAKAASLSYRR
Summary of the method: as §1

USP38 = target: T2, USP38 (UniProt Q8NB14)
T2 sequence (whole entry): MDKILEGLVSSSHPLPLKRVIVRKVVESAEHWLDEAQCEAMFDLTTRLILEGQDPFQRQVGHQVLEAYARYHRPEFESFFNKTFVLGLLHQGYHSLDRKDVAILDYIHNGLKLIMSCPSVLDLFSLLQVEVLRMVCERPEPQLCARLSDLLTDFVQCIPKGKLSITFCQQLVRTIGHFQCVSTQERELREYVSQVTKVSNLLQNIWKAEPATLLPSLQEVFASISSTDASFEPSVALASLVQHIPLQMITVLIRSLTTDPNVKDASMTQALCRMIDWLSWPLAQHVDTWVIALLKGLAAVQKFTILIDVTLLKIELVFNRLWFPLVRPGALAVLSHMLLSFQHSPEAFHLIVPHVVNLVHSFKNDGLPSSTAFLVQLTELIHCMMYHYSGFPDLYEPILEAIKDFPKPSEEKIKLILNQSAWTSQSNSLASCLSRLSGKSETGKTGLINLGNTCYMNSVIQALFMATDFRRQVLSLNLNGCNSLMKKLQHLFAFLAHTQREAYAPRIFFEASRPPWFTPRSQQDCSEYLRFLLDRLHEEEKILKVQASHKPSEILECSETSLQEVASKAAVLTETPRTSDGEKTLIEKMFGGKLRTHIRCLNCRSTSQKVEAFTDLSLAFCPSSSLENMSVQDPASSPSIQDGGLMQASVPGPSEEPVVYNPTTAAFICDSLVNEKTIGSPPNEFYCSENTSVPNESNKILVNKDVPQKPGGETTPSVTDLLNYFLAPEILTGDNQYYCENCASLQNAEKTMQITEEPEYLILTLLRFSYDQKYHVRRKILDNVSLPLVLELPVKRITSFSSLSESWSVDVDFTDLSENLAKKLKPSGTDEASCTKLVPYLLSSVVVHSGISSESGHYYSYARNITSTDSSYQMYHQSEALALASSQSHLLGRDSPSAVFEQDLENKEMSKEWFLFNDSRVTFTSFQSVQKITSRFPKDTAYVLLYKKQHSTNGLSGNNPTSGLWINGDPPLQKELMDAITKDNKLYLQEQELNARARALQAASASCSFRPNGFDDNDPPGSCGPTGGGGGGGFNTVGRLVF
Summary of the method: as §1

USP39 = target: T3, USP39 (UniProt Q53GS9)
T3 sequence (whole entry): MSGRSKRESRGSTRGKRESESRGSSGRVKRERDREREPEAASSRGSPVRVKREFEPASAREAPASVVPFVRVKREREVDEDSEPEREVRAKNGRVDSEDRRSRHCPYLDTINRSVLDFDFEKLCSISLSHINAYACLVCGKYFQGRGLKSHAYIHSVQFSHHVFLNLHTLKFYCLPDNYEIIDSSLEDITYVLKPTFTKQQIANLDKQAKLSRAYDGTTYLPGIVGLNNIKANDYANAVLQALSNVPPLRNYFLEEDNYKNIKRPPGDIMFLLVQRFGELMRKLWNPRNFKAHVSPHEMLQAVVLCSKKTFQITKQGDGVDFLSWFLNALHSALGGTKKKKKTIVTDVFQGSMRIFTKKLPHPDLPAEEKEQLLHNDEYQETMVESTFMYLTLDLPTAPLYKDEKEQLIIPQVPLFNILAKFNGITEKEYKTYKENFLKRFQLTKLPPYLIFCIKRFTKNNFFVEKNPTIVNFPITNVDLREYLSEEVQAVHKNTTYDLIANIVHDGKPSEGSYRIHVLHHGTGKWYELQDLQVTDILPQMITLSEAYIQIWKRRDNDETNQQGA
Summary of the method: as §1

USP4 = target: T4, USP4 (UniProt Q13107)
T4 sequence (whole entry): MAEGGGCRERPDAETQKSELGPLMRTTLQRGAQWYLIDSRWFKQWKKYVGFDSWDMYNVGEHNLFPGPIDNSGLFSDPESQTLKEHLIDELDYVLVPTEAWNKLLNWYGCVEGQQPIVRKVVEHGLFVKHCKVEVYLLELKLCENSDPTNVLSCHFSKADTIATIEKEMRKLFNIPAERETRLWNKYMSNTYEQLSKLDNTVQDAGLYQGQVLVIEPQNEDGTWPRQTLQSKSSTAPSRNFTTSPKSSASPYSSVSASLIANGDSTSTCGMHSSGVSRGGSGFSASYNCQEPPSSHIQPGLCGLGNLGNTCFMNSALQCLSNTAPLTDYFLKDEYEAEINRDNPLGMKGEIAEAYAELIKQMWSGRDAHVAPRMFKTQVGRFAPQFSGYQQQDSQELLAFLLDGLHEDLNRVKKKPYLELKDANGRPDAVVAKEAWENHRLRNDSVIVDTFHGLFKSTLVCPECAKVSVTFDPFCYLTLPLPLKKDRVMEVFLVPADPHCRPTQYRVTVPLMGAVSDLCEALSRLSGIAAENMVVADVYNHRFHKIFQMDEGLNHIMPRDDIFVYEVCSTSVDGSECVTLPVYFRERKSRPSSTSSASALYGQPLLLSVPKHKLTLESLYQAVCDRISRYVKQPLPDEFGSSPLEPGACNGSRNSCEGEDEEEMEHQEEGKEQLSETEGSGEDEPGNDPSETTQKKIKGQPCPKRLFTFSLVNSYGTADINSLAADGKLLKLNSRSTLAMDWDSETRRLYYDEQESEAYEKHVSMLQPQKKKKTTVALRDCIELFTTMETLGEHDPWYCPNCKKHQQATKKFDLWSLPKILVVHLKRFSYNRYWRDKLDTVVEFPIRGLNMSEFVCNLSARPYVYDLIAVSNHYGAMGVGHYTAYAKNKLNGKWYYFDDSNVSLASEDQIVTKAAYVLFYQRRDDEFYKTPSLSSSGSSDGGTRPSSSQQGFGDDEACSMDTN
Summary of the method: as §1

Measured: log2 ratio of Biotin-Ahx-Ub-VS probe labelling

USP34, sequence (Q70CQ2 whole entry, the tested form may be a part): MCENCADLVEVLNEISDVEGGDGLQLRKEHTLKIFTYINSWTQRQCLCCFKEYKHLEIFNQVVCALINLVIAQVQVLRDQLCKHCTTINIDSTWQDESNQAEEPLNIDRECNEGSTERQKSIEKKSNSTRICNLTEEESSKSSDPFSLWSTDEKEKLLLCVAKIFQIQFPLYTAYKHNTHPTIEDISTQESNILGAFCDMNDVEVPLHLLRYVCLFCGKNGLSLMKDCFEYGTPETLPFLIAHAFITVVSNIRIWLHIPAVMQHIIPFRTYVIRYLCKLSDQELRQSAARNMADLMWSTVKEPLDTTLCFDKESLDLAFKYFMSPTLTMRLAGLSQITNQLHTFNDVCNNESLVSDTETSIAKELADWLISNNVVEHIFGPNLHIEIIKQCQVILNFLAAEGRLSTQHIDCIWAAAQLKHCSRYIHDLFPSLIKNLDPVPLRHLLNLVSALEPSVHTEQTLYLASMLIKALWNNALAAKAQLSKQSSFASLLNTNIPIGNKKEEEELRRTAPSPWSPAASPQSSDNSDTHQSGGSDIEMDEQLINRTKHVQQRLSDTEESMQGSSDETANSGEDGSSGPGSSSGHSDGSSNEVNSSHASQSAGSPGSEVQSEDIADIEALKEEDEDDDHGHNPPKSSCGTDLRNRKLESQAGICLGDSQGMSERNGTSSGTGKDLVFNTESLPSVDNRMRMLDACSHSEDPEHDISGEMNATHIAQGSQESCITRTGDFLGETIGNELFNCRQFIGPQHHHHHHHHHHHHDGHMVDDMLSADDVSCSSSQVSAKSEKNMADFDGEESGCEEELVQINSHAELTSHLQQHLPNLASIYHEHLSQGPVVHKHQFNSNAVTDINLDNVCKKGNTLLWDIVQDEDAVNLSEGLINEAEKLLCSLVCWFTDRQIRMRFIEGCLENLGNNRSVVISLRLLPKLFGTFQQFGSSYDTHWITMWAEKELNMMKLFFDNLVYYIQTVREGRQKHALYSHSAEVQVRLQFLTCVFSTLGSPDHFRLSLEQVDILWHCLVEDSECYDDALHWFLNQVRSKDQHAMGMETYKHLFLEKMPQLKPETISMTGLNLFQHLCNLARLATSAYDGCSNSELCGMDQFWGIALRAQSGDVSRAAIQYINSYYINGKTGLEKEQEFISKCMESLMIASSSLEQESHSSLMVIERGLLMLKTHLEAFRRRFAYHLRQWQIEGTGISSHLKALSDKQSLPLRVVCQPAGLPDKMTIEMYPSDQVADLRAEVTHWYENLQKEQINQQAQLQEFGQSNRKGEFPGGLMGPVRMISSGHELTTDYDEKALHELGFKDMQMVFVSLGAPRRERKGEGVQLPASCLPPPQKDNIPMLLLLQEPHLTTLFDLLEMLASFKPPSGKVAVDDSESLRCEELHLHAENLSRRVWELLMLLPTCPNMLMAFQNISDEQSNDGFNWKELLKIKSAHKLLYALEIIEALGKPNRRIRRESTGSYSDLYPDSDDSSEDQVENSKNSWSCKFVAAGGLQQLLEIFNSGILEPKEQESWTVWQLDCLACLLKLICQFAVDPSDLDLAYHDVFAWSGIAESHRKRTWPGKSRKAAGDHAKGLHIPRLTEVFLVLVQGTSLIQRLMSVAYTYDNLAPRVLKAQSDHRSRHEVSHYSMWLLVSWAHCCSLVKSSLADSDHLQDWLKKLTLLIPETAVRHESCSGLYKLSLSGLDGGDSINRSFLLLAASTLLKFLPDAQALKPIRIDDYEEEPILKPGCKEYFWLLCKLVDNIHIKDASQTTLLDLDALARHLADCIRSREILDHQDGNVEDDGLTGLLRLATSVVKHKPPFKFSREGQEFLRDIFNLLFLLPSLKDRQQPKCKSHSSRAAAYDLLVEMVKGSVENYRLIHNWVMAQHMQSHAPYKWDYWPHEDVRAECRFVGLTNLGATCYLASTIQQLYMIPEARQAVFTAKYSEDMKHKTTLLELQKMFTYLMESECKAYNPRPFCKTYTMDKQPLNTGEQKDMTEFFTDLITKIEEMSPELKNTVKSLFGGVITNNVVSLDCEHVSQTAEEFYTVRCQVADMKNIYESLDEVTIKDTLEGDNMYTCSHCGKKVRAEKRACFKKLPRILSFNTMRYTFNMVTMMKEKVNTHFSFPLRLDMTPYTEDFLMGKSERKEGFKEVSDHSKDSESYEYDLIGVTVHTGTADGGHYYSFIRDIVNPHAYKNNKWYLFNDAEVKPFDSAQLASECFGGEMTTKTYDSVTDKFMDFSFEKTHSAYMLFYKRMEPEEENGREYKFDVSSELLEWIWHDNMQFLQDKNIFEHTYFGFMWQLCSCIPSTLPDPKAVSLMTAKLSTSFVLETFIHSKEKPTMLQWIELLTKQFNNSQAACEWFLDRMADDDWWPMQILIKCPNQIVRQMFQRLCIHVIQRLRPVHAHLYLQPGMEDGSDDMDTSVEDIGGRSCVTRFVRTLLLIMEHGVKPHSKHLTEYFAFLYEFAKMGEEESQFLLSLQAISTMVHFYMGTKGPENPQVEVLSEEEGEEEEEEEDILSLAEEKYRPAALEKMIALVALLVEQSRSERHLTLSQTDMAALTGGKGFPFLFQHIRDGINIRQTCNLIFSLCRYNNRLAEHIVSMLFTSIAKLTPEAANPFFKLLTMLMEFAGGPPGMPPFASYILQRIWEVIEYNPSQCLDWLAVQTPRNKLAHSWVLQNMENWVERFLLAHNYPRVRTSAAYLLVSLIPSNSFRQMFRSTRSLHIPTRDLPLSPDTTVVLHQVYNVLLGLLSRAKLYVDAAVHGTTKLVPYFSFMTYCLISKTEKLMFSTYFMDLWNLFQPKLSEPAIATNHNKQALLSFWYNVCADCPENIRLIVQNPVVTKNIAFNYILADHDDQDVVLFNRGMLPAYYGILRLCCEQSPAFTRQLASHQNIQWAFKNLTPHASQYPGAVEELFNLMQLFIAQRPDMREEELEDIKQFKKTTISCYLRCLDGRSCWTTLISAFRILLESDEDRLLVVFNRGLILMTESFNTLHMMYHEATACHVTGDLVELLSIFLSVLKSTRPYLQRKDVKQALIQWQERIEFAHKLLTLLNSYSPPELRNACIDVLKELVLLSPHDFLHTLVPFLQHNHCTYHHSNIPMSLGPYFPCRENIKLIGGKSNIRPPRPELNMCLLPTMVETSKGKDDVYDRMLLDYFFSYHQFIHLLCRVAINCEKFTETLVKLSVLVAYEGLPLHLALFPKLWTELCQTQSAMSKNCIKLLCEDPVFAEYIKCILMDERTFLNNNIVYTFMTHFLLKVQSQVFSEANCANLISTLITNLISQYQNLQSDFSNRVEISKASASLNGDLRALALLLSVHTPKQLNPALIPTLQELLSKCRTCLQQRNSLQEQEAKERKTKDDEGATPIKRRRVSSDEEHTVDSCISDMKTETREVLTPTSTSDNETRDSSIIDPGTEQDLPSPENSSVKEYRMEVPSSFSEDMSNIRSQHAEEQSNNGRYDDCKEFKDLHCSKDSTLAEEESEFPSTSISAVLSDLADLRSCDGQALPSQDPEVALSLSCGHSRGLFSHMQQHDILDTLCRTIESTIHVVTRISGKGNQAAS

Cl.O=C(CCl)N1CCN(Cc2ccccc2)CC1
inactive: USP34 -0.191 | USP36 0.0546 | USP38 -0.0649 | USP39 0.144 | USP4 -0.121

Reference: the supplement of paper PMC11732987, “Enantioselective OTUD7B fragment discovery through chemoproteomics screening and high-throughput optimisation” (Communications Chemistry, 2025)
